This is an account of results in PubChem BioAssay AID651582 (Sanford-Burnham Center for Chemical Genomics, 2012).

The structures appear in SMILES notation. In all, about 230,000 compounds went through this assay and about 1,500 (0.65%) were called active.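 The calls were made as follows: active = pattern-corrected inhibition of lipid staining of at least 50% with the nuclear-stain viability signal not falling by more than 50%; inactive = the rest, inconclusive results apart.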 The entries come from a sample that favours actives as a whole.

The nature of this experiment: TAG lipid buildup reduction in H9c2 cells – cell-based, uHTS, fluorescence, primary screen (AID 651582).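 As to inhibition: 0% = DMSO wells and 100% = triacsin C control wells.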 The note with it: Nile Red lipid (TAG) fluorescence, at 12.5 µM, cells loaded with 200 µM oleic acid; DAPI nuclei signal change (viability), lower = more cytotoxic: measured here: DAPI nuclei count viability; inhibition: stronger effect = higher value.
In general, inhibition refers to the drop in the measured response relative to a control, in per cent. In the case of `CC1CCC2(CC1)NC(=O)N(CC(=O)c1ccc3c(c1)OCO3)C2=O` (stereo not given), the DAPI nuclei signal change (viability), lower = more cytotoxic is 5.46% and the inhibition was -2.45% (inactive).
Take `O=C(Nc1nc2c(F)cc(F)cc2s1)C1COc2ccccc2O1` (stereo not given): the DAPI nuclei signal change (viability), lower = more cytotoxic turned out to be -6.26% and the inhibition is -0.591% (inactive).
As to `Cc1ccc(S(=O)(=O)N(Cc2cccc([N+](=O)[O-])c2)C(=O)N2CCN(C)CC2)cc1`, the DAPI nuclei signal change (viability), lower = more cytotoxic is -12.6% and the inhibition is 6.71% (inactive).
In the case of `CN(C)S(=O)(=O)c1cccc(NC(=O)COc2ccc3ccccc3c2)c1`, the DAPI nuclei signal change (viability), lower = more cytotoxic was determined as -8.57% and the inhibition was -14% (inactive).
For the compound `COc1ccc(C(=O)NCc2ccccc2C)cc1S(=O)(=O)NC1CCCC1`, the DAPI nuclei signal change (viability), lower = more cytotoxic amounted to 1.26% and the inhibition is -5.94% (inactive).
Take `Cc1cccc(NC(=O)CN2C(=O)c3ccccc3C2=O)c1C`: the DAPI nuclei signal change (viability), lower = more cytotoxic was found to be 2.88% and the inhibition was -5.58% (inactive).
Turning to `Cc1ccc(OCCNC(=O)c2cccc(S(=O)(=O)N3CCN(Cc4ccccc4)CC3)c2)cc1`, the DAPI nuclei signal change (viability), lower = more cytotoxic is 3.36% and the inhibition was -7.75% (inactive).
In the same order, the values of `OC(c1ccc(Cl)cc1)c1ncc(-c2ccc(Cl)cc2)[nH]1` (stereo not given) are 11% and -53.7% (inactive).
As to `Cc1cs/c(=N\N=C\c2ccc(O)cc2)n1Cc1ccco1`, the DAPI nuclei signal change (viability), lower = more cytotoxic amounted to -3.51% and the inhibition is -2.08% (inactive).
With `CC[C@]1(c2ccccc2OC)C(=O)N(C(=O)OC)N1C(=O)OC`, the DAPI nuclei signal change (viability), lower = more cytotoxic stood at 11% and the inhibition is -4.89% (inactive).
Take `COc1ccc(-c2c(C#N)cnc(C)c2C)c(O)c1OC`: the DAPI nuclei signal change (viability), lower = more cytotoxic was -5.41% and the inhibition is 12.5% (inactive).
The like results for `CC(=O)NCc1ccc(-c2csc(NC(=O)CCCc3nc4ccccc4c(=O)[nH]3)n2)cc1` were, in that order, 0.981% and 12% (inactive).
As to `CCCNC(=O)C1(C)CCN(C(=O)c2ccc(F)cc2Cl)C1` (stereo not given), the DAPI nuclei signal change (viability), lower = more cytotoxic was 8.17% and the inhibition is 2.28% (inactive).
Consider `CC(=O)NC12CC3CC(C1)CC(C(=O)N1CCN(C(=O)c4ccco4)CC1)(C3)C2`, for which the DAPI nuclei signal change (viability), lower = more cytotoxic was 0.13% and the inhibition is -4.34% (inactive).
With `OCCCNc1nccc(-c2cc(Nc3cccc(Cl)c3)ncn2)n1`, the DAPI nuclei signal change (viability), lower = more cytotoxic is -53.6% and the inhibition was 91.3% (inactive).
For `Cc1ccccc1Cn1c(C)c(C(=O)NCc2cccc(C(F)(F)F)c2)sc1=O`, the DAPI nuclei signal change (viability), lower = more cytotoxic turned out to be 2.91% and the inhibition was 13.2% (inactive).
With `CC(C)(c1ccccc1)c1ccc(OCCN)cc1`, the DAPI nuclei signal change (viability), lower = more cytotoxic was 10.8% and the inhibition was 22% (inactive).
For `CC(C)OC(=O)c1ccc(NCc2cc(O)ccc2O)cc1Cl`, the DAPI nuclei signal change (viability), lower = more cytotoxic is -60.3% and the inhibition was 108% (inactive).
Consider `CC(C)C(=O)N1CCC2(CC1)Oc1ccc(F)cc1C(=O)C21CC(c2ccccc2)=NO1` (stereo not given), for which the DAPI nuclei signal change (viability), lower = more cytotoxic turned out to be -26.9% and the inhibition was 60% (active).
`c1ccc2cc3c(NCCN4CCOCC4)ccnc3cc2c1`: the DAPI nuclei signal change (viability), lower = more cytotoxic was 65.1% and the inhibition was 70.1% (active).
Consider `O=C(Nc1ccc(Br)cn1)c1ccc([N+](=O)[O-])o1`, for which the DAPI nuclei signal change (viability), lower = more cytotoxic is -72.2% and the inhibition is 83.9% (inactive).
Regarding `CN(/N=C/c1ccccc1)C(=S)c1ccccc1`, the DAPI nuclei signal change (viability), lower = more cytotoxic was -19.1% and the inhibition is 63.6% (active).
As to `CNc1cncc(-c2ccc(NS(C)(=O)=O)cc2)n1`, the DAPI nuclei signal change (viability), lower = more cytotoxic was determined as -24.4% and the inhibition is 24.8% (inactive).
On to `CC(C)CC1C(=O)N(Cc2cn(CC3CCCCC3)nn2)CCS(=O)(=O)N1Cc1ccc(-c2ccc(Cl)cc2)cc1` (stereo not given), for which the DAPI nuclei signal change (viability), lower = more cytotoxic was -4.47% and the inhibition is 46.5% (inactive).
As for `CCOC(=O)/C=c1\s/c(=C\c2ccc(C#N)cc2)c(=O)n1CC(=O)Nc1cccc(C)c1C`, the DAPI nuclei signal change (viability), lower = more cytotoxic is -32.2% and the inhibition was 50.4% (active).
Regarding `Nc1nnc(SCC(=O)Nc2ccc3nc(SCC(=O)Nc4ccccc4)sc3c2)s1`, the DAPI nuclei signal change (viability), lower = more cytotoxic was -9.1% and the inhibition is -21.4% (inactive).
As to `Cc1ccn(CC(=O)NC2CCCN(Cc3ccccc3F)C2)n1` (stereo not given), the DAPI nuclei signal change (viability), lower = more cytotoxic was 1.69% and the inhibition was -15.9% (inactive).
As for `CN(O)C(=S)c1ccccc1`, the DAPI nuclei signal change (viability), lower = more cytotoxic turned out to be -65.1% and the inhibition is 90.7% (inactive).
For the compound `Cc1cccc(NC(=O)c2cccc(C(F)(F)F)c2)c1`, the DAPI nuclei signal change (viability), lower = more cytotoxic was -13.3% and the inhibition was -0.148% (inactive).
With `O=C(Nc1nc(-c2ccncc2)cs1)C1COc2ccccc2O1` (stereo not given), the DAPI nuclei signal change (viability), lower = more cytotoxic was -38.7% and the inhibition was 50.4% (active).
The like results for `Cc1cc(C)n(-c2cc(Oc3ccccc3)ncn2)n1` were, in that order, 6.79% and -18.3% (inactive).
In the same order, the values of `CS(=O)(=O)c1ccc(C(=O)NNC(=O)c2cccs2)cc1` are -4.79% and -4.25% (inactive).
For `O=C(Nc1cc2c3c(c1)C1CCCC1CN3CC1CCCC21)c1ccc([N+](=O)[O-])cc1` (stereo not given), the DAPI nuclei signal change (viability), lower = more cytotoxic was -11.5% and the inhibition is 53.3% (active).
For `C=CCn1c(CSc2nc3ccccc3s2)nnc1SCC(=O)NCc1ccco1`, the DAPI nuclei signal change (viability), lower = more cytotoxic was -7.04% and the inhibition is -5.24% (inactive).
`CN(C)C(=S)N=c1ssc(=S)n1Cc1ccco1`: the DAPI nuclei signal change (viability), lower = more cytotoxic is -24% and the inhibition is 51% (active).
For `COC(=O)c1ccc(C)c(NC(=O)Cn2c(C)csc2=O)c1`, the DAPI nuclei signal change (viability), lower = more cytotoxic stood at 5.24% and the inhibition is -8.36% (inactive).
`COc1ccc(C(=O)N2CCCCC2c2cc(C(=O)Nc3ccc(F)c(Cl)c3)no2)cc1` (stereo not given): the DAPI nuclei signal change (viability), lower = more cytotoxic was -1.17% and the inhibition is 2.9% (inactive).
In the same order, the values of `O=C(Nc1ccc(OC(F)(F)F)cc1)c1ccc2c(c1)no[n+]2[O-]` are -44.5% and 57.3% (active).
For the compound `C=CCn1c(SCC(=O)NCC2CCCO2)nc2sc(C)c(C)c2c1=O` (stereo not given), the DAPI nuclei signal change (viability), lower = more cytotoxic is 4.45% and the inhibition was -8.48% (inactive).
`CCN(CC)c1ncnc2c1ncn2[C@H]1CN(Cc2cccs2)C[C@@H](CO)O1`: the DAPI nuclei signal change (viability), lower = more cytotoxic came out at -0.273% and the inhibition is -11.2% (inactive).
